# From PubChem
# Hits are enriched below; roughly 1.4% of the tested compounds scored in any of these assays.
# BCLXL inh – inhibitors of human Bcl-xL, primary screen, biochemical, fluorescence polarization, HTS. GST-Bcl-xL / FITC-Bim BH3 peptide fluorescence polarization. Bcl-2-like protein 1 (Homo sapiens), Q07817. inhibition, % at 10.9 µM. actives 0.7% (n = 320,000);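 active means inhibition above the mean of all tested compounds plus 3 SD, cutoff set per campaign, cut at about 30% in these data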;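 further: 0% = DMSO wells and 100% = unlabeled Bim-BH3 peptide competitor; inhibitors lower millipolarization by displacing the labeled peptide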
# Target sequence (Q07817 whole entry, looked up): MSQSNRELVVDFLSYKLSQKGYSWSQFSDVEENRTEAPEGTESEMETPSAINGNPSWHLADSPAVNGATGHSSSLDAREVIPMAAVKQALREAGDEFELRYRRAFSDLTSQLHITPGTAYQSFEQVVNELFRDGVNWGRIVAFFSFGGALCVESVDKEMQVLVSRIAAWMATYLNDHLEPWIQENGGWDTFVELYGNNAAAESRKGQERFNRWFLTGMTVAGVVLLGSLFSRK
# E coli Lon inh – inhibitors of E. coli Lon protease, primary screen, biochemical, fluorescence polarization; P0A9M0; purified E. coli Lon protease; inhibition, % at 7.94 µM; actives 0.42% (n = 360,000); AID 602123, 2011; in the data active means inhibition above about 13%, passing the limit was not always enough;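 further: 0% = enzyme with probe and DMSO and 100% = no enzyme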
# GLD-1 TGE inh – GLD-1/TGE RNA complex disruptors, primary screen, biochemical, fluorescence polarization; actives 0.44% (n = 320,000); inhibition, % at 5.96 µM; purified GLD-1 + fluorescein TGE RNA; AID 2280, 2010; Female germline-specific tumor suppressor gld-1 (Caenorhabditis elegans), Q17339;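 active means percent inhibition above a per-plate cutoff, the plate mean of test compounds plus 3 SD, cut at about 30% in these data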;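 further: 0% = DMSO wells with GLD-1 and probe and 100% = wells lacking GLD-1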
# MCL1 BIM primary – inhibitors of MCL1 binding to BIM-BH3, primary screen, biochemical, fluorescence polarization. Induced myeloid leukemia cell differentiation protein Mcl-1 (Homo sapiens), Q07820. GST-MCL1 / FITC-Bim-BH3 fluorescence polarization. inhibition, % at 10.9 µM. actives 0.68% (n = 320,000). AID 2057, 2009;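 active means inhibition above the mean inhibition of all tested compounds plus 3 SD, set per campaign, cut at about 40% in these data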;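 further: 0% = DMSO wells and 100% = unlabeled Bim-BH3 peptide control; higher means more loss of mP so more displacement of Bim peptide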
# MEX-5 binding – MEX-5 zinc finger RNA-binding disruptors – biochemical, C. elegans, fluorescence polarization, MLPCN library, primary screen; MEX-5/FITC-TCR2 RNA binding; hits give low values; activity score (negative = inhibition of binding), % at 10 µM; actives 0.38% (n = 300,000); AID 1832, 2009;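 active means inhibition past about -25% in most replicates, and total fluorescence under double the plate's negative control median, limit read from the data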;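 further: 0% = DMSO and -100% = 5 µM competing unlabeled TCR2 RNA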
# Target sequence (Q9XUB2 whole entry, looked up): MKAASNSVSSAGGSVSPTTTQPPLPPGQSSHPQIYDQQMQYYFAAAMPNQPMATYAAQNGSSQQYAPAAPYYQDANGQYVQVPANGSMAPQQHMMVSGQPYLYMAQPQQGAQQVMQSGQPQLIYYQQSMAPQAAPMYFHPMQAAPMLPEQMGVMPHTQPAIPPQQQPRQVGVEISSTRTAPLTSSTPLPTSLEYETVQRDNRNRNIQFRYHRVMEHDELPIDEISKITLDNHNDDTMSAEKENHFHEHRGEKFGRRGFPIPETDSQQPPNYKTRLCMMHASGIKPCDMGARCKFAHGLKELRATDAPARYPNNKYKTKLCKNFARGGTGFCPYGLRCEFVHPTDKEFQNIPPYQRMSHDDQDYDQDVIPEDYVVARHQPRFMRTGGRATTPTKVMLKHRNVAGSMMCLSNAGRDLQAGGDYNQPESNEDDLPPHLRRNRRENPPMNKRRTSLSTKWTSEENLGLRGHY
# EBV gp42 block – Epstein-Barr virus gp42 inhibitors, primary screen, biochemical, uHTS, fluorescence polarization. inhibition, % (tested at 21.74 µM). Fluorescence polarization binding assay, mP read-out. Glycoprotein 42 (Epstein-Barr virus (strain AG876)), Q1HVG2. actives 0.42% (n = 220,000); in the data active means inhibition above about 50%
# Bcl-xL conf – Bcl-xL inhibitors blocking Bim BH3 binding, confirmation, counter-screen for MCL1 inhibitor project, biochemical, fluorescence polarization; shares compounds with MCL1 BIM primary; GST-Bcl-xL / FITC-Bim BH3 peptide FP binding; inhibition, % at 10.9 µM; actives 54% (n = 1,700);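 active means inhibition above a cutoff equal to the mean inhibition of all tested compounds plus 3 SD, cut at about 30% in these data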;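 further: 0% = DMSO wells and 100% = unlabeled Bim BH3 control peptide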
# MCL1 BIM confirm – inhibitors of MCL1 binding to BIM-BH3, confirmation, biochemical, fluorescence polarization, triplicate; inhibition, % at 10.9 µM; GST-MCL1 / FITC-Bim-BH3 fluorescence polarization; actives 61% (n = 1,700); shares compounds with MCL1 BIM primary;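 active means inhibition above the average of all tested compounds plus 3 SD, cut at about 40% in these data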;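 further: 0% = DMSO wells and 100% = unlabeled Bim-BH3 control peptide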
# Starred values were filed as active, the others as inactive; i = inactive; ? = inconclusive; nt = no result given; + = active, no number.
SMILES,BCLXL inh,E coli Lon inh,GLD-1 TGE inh,MCL1 BIM primary,MEX-5 binding,EBV gp42 block,Bcl-xL conf,MCL1 BIM confirm
NS(=O)(=O)c1ccc(N=Nc2c(=O)[nH]n3c(=O)c4c([nH]c23)CCCC4)cc1,8.0,-3.1,-3.4,7.0,-83.5*,8.1,nt,nt
C=CCOC(=O)c1cc(-c2ccc(/C=C3\C(=O)NC(=O)C(C#N)=C3C)o2)ccc1Cl,nt,-44.0,nt,nt,nt,57.5*,nt,nt
O=C(c1nc2ccc(Cl)cn2c1CN1CCC[C@H]1CO)N1CCCCCCC1,60.5*,12.0,25.5,65.9*,-23.0,nt,55.1*,68.6*
CCOc1ccc(S(=O)(=O)N(C(=O)c2ccco2)c2cc3sc(=O)oc3c3ccccc23)cc1,13.8,3.5,-3.4,38.3,-1.8,-2.2,nt,nt
CCCCNC(=O)C[C@@H]1C[C@@]2(C(=O)OC)CCCCC=C2N(Cc2ccc(Cl)cc2Cl)C1=O,nt,-7.5,nt,nt,nt,nt,nt,nt
CN(Cc1ccc(-n2cccn2)cc1)Cc1nc(-c2cnccn2)no1,4.4,-3.7,11.6,-2.1,-0.3,-4.1,nt,nt
Cc1ccc(F)c(S(=O)(=O)NC(=O)C2(C)CCN2C(=O)CCc2ccccc2)c1 (stereo not given),nt,-2.1,nt,nt,nt,nt,nt,nt
COc1cc(/C=N\NC(=O)c2ccc(C)nc2)ccc1OC(=O)c1cccc(F)c1,-0.8,3.6,8.7,1.1,0.5,nt,nt,nt
COCCN1CCn2c(nc3cc(NC(C)=O)ccc32)C1,17.5,1.4,2.7,13.9,-1.5,nt,nt,nt
Cc1ccc(NC(=O)C=NOCC(=O)Nc2cc(C)cc(C)c2)cc1,nt,-5.2,0.9,nt,nt,nt,nt,nt
COc1ccc(NC(=O)c2sc3nc(-c4cccnc4)ccc3c2N)cc1,107.8*,4.4,68.7*,111.9*,-54.7*,84.5*,113.0*,137.2*
O=C(CN1CCOCC1)NNC(=S)Nc1ccc(Cl)cc1,-0.8,-11.0,-6.9,55.3*,-1.7,-16.9,14.9,20.0
O=C(c1cccc(C(=O)N2CCN(c3ncccn3)CC2)c1)N1CCN(c2ncccn2)CC1,0.3,-3.6,3.7,3.4,2.1,-11.8,nt,nt
Cc1sc2ncnc(N3CCC(C(=O)N(C)CC(=O)Nc4ccc(Cl)c(C(F)(F)F)c4)CC3)c2c1C,-1.8,5.8,0.7,-1.8,1.4,nt,nt,nt
COc1cccc(N2CCN(C(=O)c3cccc(NC4=NC5CS(=O)(=O)CC5S4)c3)CC2)c1 (stereo not given),8.8,1.7,0.7,8.4,-3.3,nt,nt,nt
CC(C)Oc1ccc(CC(=O)NNC(=S)Nc2ccccc2)cc1,6.7,-10.1,0.3,185.6*,-2.2,-0.1,-29.0,-53.3
COC(=O)c1cc2c(=O)n3ccccc3nc2n(Cc2cccnc2)c1=N,6.2,nt,2.7,9.8,-5.2,nt,nt,nt
Cc1ccc(S(=O)(=O)N2CN(Cc3ccco3)c3nc4ccccc4nc32)cc1,17.1,2.8,21.9,29.1,2.0,-10.9,nt,nt
CCCC1SCC(C)(C)NC1=O (stereo not given),nt,-13.0,nt,nt,nt,nt,nt,nt
Cc1ccccc1CN(C)Cc1cc(=O)oc2c(C)c(C)ccc12,3.5,-5.8,-7.8,63.7*,2.2,nt,11.8,6.8
N#CC1=C(N)OC2=C(CCC/C2=C/c2ccoc2)C1c1ccoc1 (stereo not given),nt,nt,nt,nt,-17.9,-3.6,nt,nt
O=Cc1c(Cl)nc2ccccn2c1=O,56.1*,14.6,18.9,59.0*,-1.0,1.4,10.4,10.7
Oc1ccc(-c2cn3c(n2)SCC3)cc1O,27.8,3.6,5.5,60.0*,-39.8*,-22.5,30.4*,54.9*
Cc1ccc(C(=O)Nc2nnc(CC(=O)N/N=C/c3ccncc3)s2)cc1,1.2,6.1,-4.7,-1.4,0.6,1.9,nt,nt
O=C(CSc1nnc(-c2cccnc2)o1)N1CCCCC1,-0.7,-2.6,7.2,-0.5,-0.2,nt,nt,nt
SMILES,BCLXL inh,E coli Lon inh,GLD-1 TGE inh,MCL1 BIM primary,MEX-5 binding,EBV gp42 block,Bcl-xL conf,MCL1 BIM confirm
Cn1ccc2cc3c(cc21)CCN3C(=O)Nc1cccnc1,17.3,7.3,-2.8,46.5*,nt,nt,38.6*,49.6*
O=C1/C(=C/c2cccc(F)c2)Oc2cc(O)ccc21,74.6*,-46.2,69.5*,66.2*,?,nt,83.3*,97.5*
CC(Cc1ccccc1)N1C(=O)c2cccc([N+](=O)[O-])c2C1=O (stereo not given),145.5*,5.3,179.6*,169.3*,-2.5,nt,6.8,-1.6
O=C(C[n+]1cc(Br)cc2ccccc21)c1ccc(Br)cc1,57.5*,-21.1,-21.1,93.8*,0.4,nt,54.5*,73.8*
CCCC1=[N+](CC)CCn2c(C)ccc21,-9.0,0.8,-2.5,-15.4,-0.1,-36.1,nt,nt
COC(=O)C1=C(C)N(C)C(=O)NC1c1cc2c(cc1[N+](=O)[O-])OCO2 (stereo not given),59.5*,0.3,27.8,54.0*,-5.8,15.3,43.6*,40.0*
O=C(N/N=C/c1ccncc1)c1cc([N+](=O)[O-])cc([N+](=O)[O-])c1O,8.9,-4.8,-0.8,43.1*,-7.5,-15.4,12.3,48.9*
CCOC(=O)C1(C)CCCN(C(=O)c2cc(F)ccc2C)C1 (stereo not given),nt,-1.5,nt,nt,nt,nt,nt,nt
O=C(O)C(=O)/C(=C\c1ccccc1)c1ccc2ccccc2n1,-9.4,-29.4,5.5,-15.1,-6.0,-38.1,nt,nt
CC(C)N(C(=S)Nc1cccnc1)c1ccccc1,6.7,-7.5,2.8,4.3,-2.8,-7.2,nt,nt
O=C(c1ccccc1NS(=O)(=O)c1ccccc1)N1CCCCCC1,0.2,-9.1,1.4,-4.4,3.2,nt,nt,nt
NC1=CC(=O)c2cccc3cccc1c23,175.5*,nt,117.8*,+,-27.6*,nt,155.9*,188.3*
CCC(=O)OC1(C)C(=O)C=C2C=C(c3ccsc3)OC=C2C1=O (stereo not given),25.1,-23.4,17.5,36.1,-6.8,1.2,nt,nt
CN(C)c1ccc(C=C2SC(=S)N(Cc3ccco3)C2=O)cc1,nt,i,nt,nt,nt,nt,nt,nt
CCOC(=O)c1cc2n(c1/N=C/N(C)C)-c1ccccc1C2=O,191.5*,7.3,169.5*,+,?,151.4*,185.5*,+
